This passage reports binding signal results from paper PMC7862700, “An all-to-all approach to the identification of sequence-specific readers for epigenetic DNA modifications on cytosine”.

What all share (test): DAPPL (digital affinity profiling via proximity ligation, sequencing); 10 mM Tris-HCl pH 7.5, 50 mM NaCl, 1 mM DTT, 4% glycerol, room temperature, 30 min; GST-TFs on glutathione beads, 16-mer random dsDNA library, 0.1% formaldehyde crosslink after washing; high values mean tight binding
Experiment [1] concerns the target T1, FEV (Homo sapiens, UniProt Q99581 1-238).
T1 sequence: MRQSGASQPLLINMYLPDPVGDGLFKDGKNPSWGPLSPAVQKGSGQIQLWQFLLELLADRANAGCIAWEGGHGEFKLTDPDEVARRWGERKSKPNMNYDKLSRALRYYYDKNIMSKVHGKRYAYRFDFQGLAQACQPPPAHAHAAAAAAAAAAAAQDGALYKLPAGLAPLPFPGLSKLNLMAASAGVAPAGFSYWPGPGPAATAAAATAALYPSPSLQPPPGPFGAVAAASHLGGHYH
The conditions noted are these: protein: recombinant; tags: N-terminal GST; dsDNA, one strand shown. Put shortly:
(§1)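 Binding signal is given per hexamer as its read frequency for a factor divided by its frequency in the tag-only sample. GST-fused human transcription factors were expressed in yeast, captured on glutathione beads, barcoded with DNA and pooled with that sample, then incubated with 200 nmole of a 16-mer random double-stranded DNA library in Tris/NaCl/DTT/glycerol buffer for 30 min at room temperature. The pools were then washed, crosslinked, proximity-ligated, amplified by PCR and sequenced on an Illumina NextSeq500.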

Experiment [2] concerns the target ETV5 (Homo sapiens, UniProt P41161 1-510). The settings on record: protein: recombinant; tags: N-terminal GST; dsDNA, one strand shown. An outline of the steps: as §1
Experiment [3] addresses HSF1 (Homo sapiens, UniProt Q00613 1-529). The conditions noted are these: protein: recombinant; tags: N-terminal GST; chain copies: 3; dsDNA, one strand shown. Put shortly:
as §1

Experiment [4] has as its target T2, SPIC (Homo sapiens, UniProt Q8N5J4 1-248).
T2 sequence: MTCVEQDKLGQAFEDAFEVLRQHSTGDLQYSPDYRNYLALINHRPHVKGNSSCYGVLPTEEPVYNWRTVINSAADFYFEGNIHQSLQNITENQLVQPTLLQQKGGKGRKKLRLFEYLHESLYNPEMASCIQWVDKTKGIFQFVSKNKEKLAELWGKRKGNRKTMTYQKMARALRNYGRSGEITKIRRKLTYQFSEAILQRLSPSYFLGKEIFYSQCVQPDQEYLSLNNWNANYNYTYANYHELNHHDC
The conditions noted are these: protein: recombinant; tags: N-terminal GST; dsDNA, one strand shown. An outline of the steps:
as §1

In experiment [5] the target is ELF4 (Homo sapiens, UniProt Q99607 1-663). The settings on record: protein: recombinant; tags: N-terminal GST; dsDNA, one strand shown. Put shortly:
as §1

In experiment [6] the target is T3, ELK4 (Homo sapiens, UniProt P28324-2 1-405).
T3 sequence: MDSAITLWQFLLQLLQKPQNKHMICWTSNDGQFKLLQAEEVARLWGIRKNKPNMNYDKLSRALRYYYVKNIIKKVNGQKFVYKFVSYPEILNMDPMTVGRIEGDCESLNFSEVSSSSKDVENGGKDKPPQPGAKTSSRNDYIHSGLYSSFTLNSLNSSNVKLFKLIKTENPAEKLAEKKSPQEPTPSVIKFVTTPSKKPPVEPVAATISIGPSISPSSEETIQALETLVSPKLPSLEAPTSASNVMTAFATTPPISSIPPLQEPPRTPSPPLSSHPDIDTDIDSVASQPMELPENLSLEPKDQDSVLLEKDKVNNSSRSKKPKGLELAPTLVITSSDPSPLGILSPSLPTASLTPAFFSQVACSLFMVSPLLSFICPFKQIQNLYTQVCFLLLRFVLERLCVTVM
The conditions noted are these: protein: recombinant; tags: N-terminal GST; dsDNA, one strand shown. An outline of the steps: as §1

Experiment [7] has as its target T4, ETV2 (Homo sapiens, UniProt O00321 1-342).
T4 sequence: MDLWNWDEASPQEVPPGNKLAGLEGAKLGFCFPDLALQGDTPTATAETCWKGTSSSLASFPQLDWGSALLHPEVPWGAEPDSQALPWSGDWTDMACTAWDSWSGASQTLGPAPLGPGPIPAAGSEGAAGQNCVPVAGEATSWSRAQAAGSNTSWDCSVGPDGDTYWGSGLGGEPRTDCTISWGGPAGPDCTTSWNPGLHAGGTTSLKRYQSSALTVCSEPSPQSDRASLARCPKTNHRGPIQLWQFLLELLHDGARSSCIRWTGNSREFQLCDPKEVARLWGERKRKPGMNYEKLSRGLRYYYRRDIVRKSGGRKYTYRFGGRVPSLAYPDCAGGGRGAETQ
The conditions noted are these: protein: recombinant; tags: N-terminal GST; dsDNA, one strand shown. Put shortly:
as §1

The target in experiment [8] is T5, ELF3 (Homo sapiens, UniProt P78545 1-371).
T5 sequence: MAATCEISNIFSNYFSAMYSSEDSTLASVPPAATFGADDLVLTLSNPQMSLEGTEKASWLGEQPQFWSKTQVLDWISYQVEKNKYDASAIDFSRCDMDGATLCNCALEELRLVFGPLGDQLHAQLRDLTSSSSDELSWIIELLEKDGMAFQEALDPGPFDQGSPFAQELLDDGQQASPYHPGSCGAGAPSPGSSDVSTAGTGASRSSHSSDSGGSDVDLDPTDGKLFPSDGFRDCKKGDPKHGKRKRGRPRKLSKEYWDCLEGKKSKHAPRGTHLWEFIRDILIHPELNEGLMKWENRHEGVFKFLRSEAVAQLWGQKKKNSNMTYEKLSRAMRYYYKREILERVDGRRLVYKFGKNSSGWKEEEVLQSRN
The conditions noted are these: protein: recombinant; tags: N-terminal GST; dsDNA, one strand shown. An outline of the steps: as §1

Experiment [9] concerns the target CRX (Homo sapiens, UniProt O43186 1-299). The conditions noted are these: protein: recombinant; tags: N-terminal GST; dsDNA, one strand shown. An outline of the steps:
as §1

For experiment [10], the target named is ETV1 (Homo sapiens, UniProt P50549 1-477). The settings on record: protein: recombinant; tags: N-terminal GST; dsDNA, one strand shown. An outline of the steps: as §1
ETV1, sequence (P50549 whole entry): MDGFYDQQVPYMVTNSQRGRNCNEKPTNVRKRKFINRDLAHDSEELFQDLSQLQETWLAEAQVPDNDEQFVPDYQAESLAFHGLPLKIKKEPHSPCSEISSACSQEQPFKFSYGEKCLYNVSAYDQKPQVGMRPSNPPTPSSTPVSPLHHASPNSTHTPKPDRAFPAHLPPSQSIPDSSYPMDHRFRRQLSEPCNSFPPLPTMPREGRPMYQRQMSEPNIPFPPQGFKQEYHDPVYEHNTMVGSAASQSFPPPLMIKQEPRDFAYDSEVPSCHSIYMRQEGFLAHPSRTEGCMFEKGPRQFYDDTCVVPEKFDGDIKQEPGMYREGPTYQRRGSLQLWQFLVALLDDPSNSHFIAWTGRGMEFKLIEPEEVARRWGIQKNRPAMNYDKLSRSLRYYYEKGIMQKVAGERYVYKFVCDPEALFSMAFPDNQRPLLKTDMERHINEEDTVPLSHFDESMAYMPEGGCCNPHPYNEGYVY
In experiment [11] the target is T6, ERF (Homo sapiens, UniProt P50548 1-548).
T6 sequence: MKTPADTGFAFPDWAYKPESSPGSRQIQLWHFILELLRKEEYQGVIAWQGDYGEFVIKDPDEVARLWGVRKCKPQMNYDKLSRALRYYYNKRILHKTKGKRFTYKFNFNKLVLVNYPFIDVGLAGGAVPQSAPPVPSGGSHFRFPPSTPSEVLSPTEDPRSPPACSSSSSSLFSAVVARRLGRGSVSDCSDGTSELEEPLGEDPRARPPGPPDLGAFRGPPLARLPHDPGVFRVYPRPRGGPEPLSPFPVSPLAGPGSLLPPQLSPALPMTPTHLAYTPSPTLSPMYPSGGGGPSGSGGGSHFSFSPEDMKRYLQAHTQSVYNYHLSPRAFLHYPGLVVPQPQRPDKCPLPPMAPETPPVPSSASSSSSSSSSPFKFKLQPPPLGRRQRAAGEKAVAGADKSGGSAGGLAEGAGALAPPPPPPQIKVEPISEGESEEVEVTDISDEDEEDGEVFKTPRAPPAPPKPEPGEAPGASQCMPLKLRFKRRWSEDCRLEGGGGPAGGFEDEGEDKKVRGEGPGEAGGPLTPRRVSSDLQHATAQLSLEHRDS
The conditions noted are these: protein: recombinant; tags: N-terminal GST; dsDNA, one strand shown. An outline of the steps:
as §1

Experiment [12] deals with T7, ETV3L (Homo sapiens, UniProt Q6ZN32 1-361).
T7 sequence: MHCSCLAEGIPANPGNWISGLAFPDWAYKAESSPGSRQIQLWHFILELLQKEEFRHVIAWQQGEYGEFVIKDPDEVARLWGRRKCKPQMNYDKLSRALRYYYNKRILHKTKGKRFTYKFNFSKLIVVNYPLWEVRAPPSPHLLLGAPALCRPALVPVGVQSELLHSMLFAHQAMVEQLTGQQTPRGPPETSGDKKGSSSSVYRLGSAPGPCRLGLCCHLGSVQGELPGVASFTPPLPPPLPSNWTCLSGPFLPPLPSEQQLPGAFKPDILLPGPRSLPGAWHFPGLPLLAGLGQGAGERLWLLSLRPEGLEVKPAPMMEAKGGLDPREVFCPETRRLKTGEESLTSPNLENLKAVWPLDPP
The conditions noted are these: protein: recombinant; tags: N-terminal GST; dsDNA, one strand shown. An outline of the steps:
as §1

Experiment [13] addresses T8, ETS2 (Homo sapiens, UniProt P15036 1-469).
T8 sequence: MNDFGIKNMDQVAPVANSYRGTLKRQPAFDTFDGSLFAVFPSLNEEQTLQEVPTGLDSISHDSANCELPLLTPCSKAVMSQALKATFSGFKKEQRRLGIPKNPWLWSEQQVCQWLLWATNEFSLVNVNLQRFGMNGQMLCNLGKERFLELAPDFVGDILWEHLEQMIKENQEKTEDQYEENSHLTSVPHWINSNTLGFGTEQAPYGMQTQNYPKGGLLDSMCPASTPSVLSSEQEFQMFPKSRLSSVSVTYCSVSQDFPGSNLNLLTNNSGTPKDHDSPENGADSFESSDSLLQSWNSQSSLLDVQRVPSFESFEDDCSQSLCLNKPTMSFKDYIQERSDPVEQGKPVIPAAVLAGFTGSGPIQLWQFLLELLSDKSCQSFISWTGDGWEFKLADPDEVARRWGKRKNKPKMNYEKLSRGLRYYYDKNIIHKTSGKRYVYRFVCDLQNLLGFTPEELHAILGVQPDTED
The conditions noted are these: protein: recombinant; tags: N-terminal GST; dsDNA, one strand shown. An outline of the steps:
as §1

Experiment [14] concerns the target T9, SPDEF (Homo sapiens, UniProt O95238 1-335).
T9 sequence: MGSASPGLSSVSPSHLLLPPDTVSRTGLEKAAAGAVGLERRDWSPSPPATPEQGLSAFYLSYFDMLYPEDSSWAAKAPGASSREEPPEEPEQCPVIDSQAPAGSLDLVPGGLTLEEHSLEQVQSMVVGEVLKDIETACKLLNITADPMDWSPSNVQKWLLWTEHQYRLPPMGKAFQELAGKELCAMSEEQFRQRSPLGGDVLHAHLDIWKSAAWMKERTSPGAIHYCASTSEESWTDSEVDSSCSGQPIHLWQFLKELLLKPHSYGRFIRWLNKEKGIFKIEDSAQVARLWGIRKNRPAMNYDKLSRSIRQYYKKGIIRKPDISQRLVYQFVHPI
The conditions noted are these: protein: recombinant; tags: N-terminal GST; dsDNA, one strand shown. Put shortly:
as §1

The target in experiment [15] is T10, ETV7 (Homo sapiens, UniProt Q9Y603 1-341).
T10 sequence: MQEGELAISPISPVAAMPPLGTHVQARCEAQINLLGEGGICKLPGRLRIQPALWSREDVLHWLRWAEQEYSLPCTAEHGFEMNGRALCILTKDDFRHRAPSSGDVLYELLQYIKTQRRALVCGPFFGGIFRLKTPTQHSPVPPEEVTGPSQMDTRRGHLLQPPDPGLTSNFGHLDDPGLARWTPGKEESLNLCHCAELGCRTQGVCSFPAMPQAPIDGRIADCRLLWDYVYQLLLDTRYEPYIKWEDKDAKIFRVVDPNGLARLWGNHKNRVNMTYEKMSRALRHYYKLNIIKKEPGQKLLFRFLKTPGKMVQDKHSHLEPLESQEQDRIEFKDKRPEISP
The conditions noted are these: protein: recombinant; tags: N-terminal GST; dsDNA, one strand shown. An outline of the steps:
as §1

For experiment [16], the target named is T11, ELF5 (Homo sapiens, UniProt Q9UKW6-2 1-255).
T11 sequence: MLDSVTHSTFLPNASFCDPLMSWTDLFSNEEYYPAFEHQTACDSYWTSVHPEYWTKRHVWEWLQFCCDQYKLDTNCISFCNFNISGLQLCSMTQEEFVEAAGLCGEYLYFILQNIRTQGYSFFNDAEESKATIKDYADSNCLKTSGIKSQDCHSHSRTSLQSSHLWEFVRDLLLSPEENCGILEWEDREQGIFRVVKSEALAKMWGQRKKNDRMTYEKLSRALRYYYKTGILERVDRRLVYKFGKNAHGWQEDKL
The settings on record: protein: recombinant; tags: N-terminal GST; dsDNA, one strand shown. Put shortly: as §1

Experiment [17] addresses T12, ETV3 (Homo sapiens, UniProt P41162-2 1-143).
T12 sequence: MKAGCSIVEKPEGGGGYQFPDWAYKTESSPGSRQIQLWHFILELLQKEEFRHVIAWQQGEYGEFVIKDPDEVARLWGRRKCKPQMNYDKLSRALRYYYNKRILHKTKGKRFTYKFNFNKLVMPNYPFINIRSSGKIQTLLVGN
The settings on record: protein: recombinant; tags: N-terminal GST; dsDNA, one strand shown. Put shortly:
as §1

In experiment [18] the target is ETV6 (Homo sapiens, UniProt P41212 1-452). The conditions noted are these: protein: recombinant; tags: N-terminal GST; dsDNA, one strand shown. An outline of the steps:
as §1

ETV6, sequence (P41212 whole entry): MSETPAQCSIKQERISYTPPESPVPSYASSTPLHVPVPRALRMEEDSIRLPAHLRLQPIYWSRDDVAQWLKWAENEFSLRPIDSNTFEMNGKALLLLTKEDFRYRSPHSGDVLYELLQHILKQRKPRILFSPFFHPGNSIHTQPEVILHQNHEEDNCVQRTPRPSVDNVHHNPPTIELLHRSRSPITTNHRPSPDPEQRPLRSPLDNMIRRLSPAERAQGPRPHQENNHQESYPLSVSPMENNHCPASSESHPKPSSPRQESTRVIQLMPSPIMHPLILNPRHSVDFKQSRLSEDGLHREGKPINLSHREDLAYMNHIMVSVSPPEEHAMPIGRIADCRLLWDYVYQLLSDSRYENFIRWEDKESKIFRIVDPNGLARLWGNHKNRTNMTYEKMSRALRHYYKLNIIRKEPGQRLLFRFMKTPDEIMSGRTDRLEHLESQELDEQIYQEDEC
CRX, sequence (O43186 whole entry): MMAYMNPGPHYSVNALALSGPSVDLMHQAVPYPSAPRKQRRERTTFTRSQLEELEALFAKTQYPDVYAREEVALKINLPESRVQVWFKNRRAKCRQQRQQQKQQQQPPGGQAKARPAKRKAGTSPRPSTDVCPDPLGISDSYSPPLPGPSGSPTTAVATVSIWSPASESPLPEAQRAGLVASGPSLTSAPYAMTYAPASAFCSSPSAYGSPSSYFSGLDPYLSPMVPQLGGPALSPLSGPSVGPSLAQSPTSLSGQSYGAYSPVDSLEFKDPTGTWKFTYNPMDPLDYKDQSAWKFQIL
HSF1, sequence (Q00613 whole entry): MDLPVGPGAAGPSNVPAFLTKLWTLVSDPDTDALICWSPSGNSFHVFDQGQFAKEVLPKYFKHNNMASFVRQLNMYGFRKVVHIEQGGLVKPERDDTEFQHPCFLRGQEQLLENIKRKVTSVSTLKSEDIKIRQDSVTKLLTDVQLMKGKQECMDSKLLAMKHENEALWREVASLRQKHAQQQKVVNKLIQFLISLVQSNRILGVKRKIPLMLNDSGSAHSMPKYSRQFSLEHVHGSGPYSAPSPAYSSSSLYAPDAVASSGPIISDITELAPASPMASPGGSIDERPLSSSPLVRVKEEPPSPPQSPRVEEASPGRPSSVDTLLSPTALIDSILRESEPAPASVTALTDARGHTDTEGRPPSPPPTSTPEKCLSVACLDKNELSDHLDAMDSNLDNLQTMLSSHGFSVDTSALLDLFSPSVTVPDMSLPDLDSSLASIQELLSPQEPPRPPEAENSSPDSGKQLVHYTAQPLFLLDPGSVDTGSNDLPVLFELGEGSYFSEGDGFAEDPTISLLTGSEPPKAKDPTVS
ELF4, sequence (Q99607 whole entry): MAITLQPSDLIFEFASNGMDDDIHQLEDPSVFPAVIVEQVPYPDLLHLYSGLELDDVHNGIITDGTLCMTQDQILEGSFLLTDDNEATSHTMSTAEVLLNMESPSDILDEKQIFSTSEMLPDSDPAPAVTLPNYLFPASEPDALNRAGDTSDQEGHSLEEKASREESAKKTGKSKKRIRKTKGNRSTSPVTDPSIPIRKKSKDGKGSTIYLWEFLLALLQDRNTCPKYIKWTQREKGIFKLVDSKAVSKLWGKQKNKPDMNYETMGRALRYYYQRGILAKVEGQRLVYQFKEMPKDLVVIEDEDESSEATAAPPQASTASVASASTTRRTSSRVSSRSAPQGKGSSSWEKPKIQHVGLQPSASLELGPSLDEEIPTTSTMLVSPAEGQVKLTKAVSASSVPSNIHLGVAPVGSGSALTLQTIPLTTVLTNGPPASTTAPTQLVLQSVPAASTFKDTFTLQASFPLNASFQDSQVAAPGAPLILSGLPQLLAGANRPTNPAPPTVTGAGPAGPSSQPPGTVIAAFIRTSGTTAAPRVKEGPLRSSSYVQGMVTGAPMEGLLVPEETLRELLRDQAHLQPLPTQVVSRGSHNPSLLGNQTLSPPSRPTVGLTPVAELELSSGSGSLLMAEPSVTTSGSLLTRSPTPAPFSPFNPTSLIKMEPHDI
ETV5, sequence (P41161 whole entry): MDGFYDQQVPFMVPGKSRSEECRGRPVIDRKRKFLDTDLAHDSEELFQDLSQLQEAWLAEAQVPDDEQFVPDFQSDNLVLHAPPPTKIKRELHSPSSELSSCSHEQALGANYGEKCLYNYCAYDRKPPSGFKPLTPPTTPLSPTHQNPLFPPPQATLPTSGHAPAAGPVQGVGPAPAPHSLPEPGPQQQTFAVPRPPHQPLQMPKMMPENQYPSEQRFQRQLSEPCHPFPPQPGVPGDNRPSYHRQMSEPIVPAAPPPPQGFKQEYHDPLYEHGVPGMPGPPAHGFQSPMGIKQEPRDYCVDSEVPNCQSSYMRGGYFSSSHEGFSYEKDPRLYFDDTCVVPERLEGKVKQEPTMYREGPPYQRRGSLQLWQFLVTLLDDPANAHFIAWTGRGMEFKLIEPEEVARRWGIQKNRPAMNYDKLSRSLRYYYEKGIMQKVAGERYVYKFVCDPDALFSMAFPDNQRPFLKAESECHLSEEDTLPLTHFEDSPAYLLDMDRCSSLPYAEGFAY

For TTATGC, the binding signal in experiment [1] was 1.24 fold enrichment (6-mer frequency, TF over GST control); in experiment [2] it was 1.3 fold enrichment (6-mer frequency, TF over GST control); in [3] it was 1.58 fold enrichment (6-mer frequency, TF over GST control); in experiment [4], 1.55 fold enrichment (6-mer frequency, TF over GST control); in [5] it was 1.31 fold enrichment (6-mer frequency, TF over GST control); in [6], 1.33 fold enrichment (6-mer frequency, TF over GST control). The binding signal in experiment [7] is 1.22 fold enrichment (6-mer frequency, TF over GST control); in experiment [8] it was 1.48 fold enrichment (6-mer frequency, TF over GST control); in [9], 2.28 fold enrichment (6-mer frequency, TF over GST control); in [10], 1.32 fold enrichment (6-mer frequency, TF over GST control); in [11], 1.16 fold enrichment (6-mer frequency, TF over GST control); in experiment [12], 1.33 fold enrichment (6-mer frequency, TF over GST control). Moreover, the binding signal in experiment [13] is 1.28 fold enrichment (6-mer frequency, TF over GST control); in [14], 1.37 fold enrichment (6-mer frequency, TF over GST control); in experiment [15] it was 1.44 fold enrichment (6-mer frequency, TF over GST control); in experiment [16] it was 1.29 fold enrichment (6-mer frequency, TF over GST control); in experiment [17], 1.34 fold enrichment (6-mer frequency, TF over GST control); in [18] it was 1.31 fold enrichment (6-mer frequency, TF over GST control).
